ChEMBL document CHEMBL3988442, “University of Dundee, Small-Polar-MMV Screening Library” (2021)
In all, about 69,000 compounds went through this assay and about 950 (1.4%) showed an effect of 50% or more. What follows is part of a selection rich in strong results, with near analogues and random picks from the rest.

system: Mycobacterium tuberculosis; test: Cornell M. t heat shock assay; type: functional, organism-based; design: dose or concentration left out as unconfirmed; also: in the data most compounds retested in dose-response had high values

Compound | Percent Effect
CN1CCN(S(=O)(=O)c2ncn(C)c2Cl)CC1 | -34.66%
Cc1ccc(C)c(CSc2nnc(C(N)Cc3ccccc3)o2)c1.Cl (stereo not drawn) | -13.89%
Cc1nc(COCC2CN(C(N)=O)Cc3nccn3C2)cs1.O=C(O)C(F)(F)F (stereo not drawn) | -0.7889%
O=C(O)C(=O)O.c1coc(CN2CCC(c3ccc4c(c3)OCO4)CC2)c1 | 5.355%
CN(C)CCN1CCO[C@@H]2CN(C(=O)c3cccs3)CC[C@@H]2C1.O=C(O)C(F)(F)F.O=C(O)C(F)(F)F | -0.5819%
CCCN(CC1CC1)C(=O)CN1CCCC1c1cnn(C)c1 (stereo not drawn) | 3.305%
Fc1cnc(N2C[C@@H](OCC3CCOCC3)[C@H]3OCCC[C@H]32)nc1.O=C(O)C(F)(F)F | 41.59%
Cl.Cl.NCC1CN(c2ncnc3[nH]cnc23)CCO1 (stereo not drawn) | -17.53%
COc1cc(C(=O)Nc2nc(C)no2)ccc1OC1CCCC1 | -1.479%
Fc1ccc(COCC2CCN(Cc3ccccn3)CC2)cc1.O=C(O)C(=O)O | -21.79%
O=C(O)C(F)(F)F.O=C(O)C(F)(F)F.O=C(O)C(F)(F)F.c1ccc(CN2CCC3(CC2)CCN(Cc2cccs2)C3)nc1 | -44.21%
Cc1cc(C)n(CC2CCCN2C(=O)c2nccc3ccccc23)n1 (stereo not drawn) | 3.715%
O=C1CSc2ccccc2N1CC(=O)N1CCCCC1c1nccs1 (stereo not drawn) | 95.25%
Cn1ccc(C(=O)N2C[C@H]3CCC[C@@]3(COCc3cccnc3)C2)n1.O=C(O)C(F)(F)F | -13.25%
Cc1cnn(C2CN(Cc3nc4cc(Cl)ccc4n3C)C2)c1 | 84.58%
O=C(N[C@H]1COC[C@@H]1N1CCCC1)c1c[nH]nc1C1CCCCC1 | 69.58%
CC(Cn1cccn1)NCc1csc2c1CCCC2 (stereo not drawn) | -4.744%
CCCc1nc(CNCC2CCCN2c2cccnn2)cs1 (stereo not drawn) | 2.805%
Cc1cccc(NC(=O)N2CCCn3cnc(CN(C)C(C)C)c3C2)c1.O=C(O)C(F)(F)F | -43.51%
CS(=O)(=O)c1ccc(C(=O)N2CCCC(n3ccnc3)C2)cc1 (stereo not drawn) | 8.305%
Cc1c(Cl)cccc1S(=O)(=O)N1C[C@@H]2CC[C@H](C1)N(C)C2=O | -18.96%
CN(C)S(=O)(=O)NCc1nc(-c2cccc(F)c2)c(-c2ccccn2)[nH]1 | 62.81%

Compound | Percent Effect
Cc1cc(N(C)Cc2ccsc2)n2nc(C)c(C)c2n1 | 86.91%
Cc1cc(=O)[nH]c(-n2nc(C)c(CCC(=O)NCc3cccs3)c2C)n1 | 102.2%
Cc1cccc(C(=O)N2CCC[C@]3(C[C@@H](OCC4CC4)CO3)C2)n1.O=C(O)C(F)(F)F | 5.615%
Cc1ccc(N2CC[C@H]3C[C@H](C(=O)NCc4ccco4)O[C@@H]3C2)cc1.O=C(O)C(F)(F)F | 4.102%
Cc1oc(-c2nc(C#N)c(NC(C)(C)C)o2)cc1S(=O)(=O)N1CCCC1 | 1.248%
Cc1ccc(CN(CCCn2ccnc2)Cc2c[nH]cn2)s1.O=C(O)CC(O)(CC(=O)O)C(=O)O | -3.628%
COc1nc2cc(C)ccc2cc1CN(C)Cc1n[nH]c2c1CCCC2 | 2.274%
CC(C)c1nc(N2CCC(N3CCCC(O)C3)CC2)c2cnn(C)c2n1 (stereo not drawn) | -1.228%
CN(C)[C@@H]1CCN(C(=O)CC2CC2)[C@H]1Cc1cnn(C)c1.O=C(O)C(F)(F)F | 1.412%
CC(=O)N1CCc2c(nc(N(C)C)nc2NCCc2cccs2)C1 | 53.71%
Cn1ccnc1C(NCc1ccccc1)c1ccc(F)cc1 (stereo not drawn) | 113.8%
O=C1NCCCC1NC(=O)C1(c2cccc(Cl)c2)CCC1 (stereo not drawn) | 0.8202%
Cc1cc(NCc2cccc(C#N)c2)ccc1C(N)=O | -8.044%
Cc1nc(C2CCCN2CCc2ccccn2)no1 (stereo not drawn) | -5.804%
CC1CCCN(c2ncc(-c3ccccc3F)c(-c3nccn3C)n2)C1 (stereo not drawn) | 84.22%
CCOCC1CC2(CCN(C(=O)c3ncccn3)CC2)CO1 (stereo not drawn) | -17.44%
COCC1CN(Cc2ccc3c(c2)OCO3)Cc2ncn(C)c21.O=C(O)C(F)(F)F.O=C(O)C(F)(F)F (stereo not drawn) | -21.56%
Cc1nc(N)c2ccc(C3CCCN3)nc2n1.Cl (stereo not drawn) | -2.129%
NC(=O)CN1CCCC1c1csc(Nc2cnccn2)n1 (stereo not drawn) | 58.45%
O=C(NCc1ccco1)c1cc(N2CC[C@@H](O)C2)ccn1 | 1.104%
CNC(=O)COC1COC2(CCN(Cc3ccncc3F)CC2)C1.O=C(O)C(F)(F)F (stereo not drawn) | 44.76%
CN1CCN(Cn2nc(-c3cccs3)ccc2=O)CC1 | 6.699%

Compound | Percent Effect
FC(F)(F)c1ccc2nc([C@H]3CCN(C4CCC4)C3)[nH]c2c1 | 17.31%
Cc1cccc(CN2CC[C@@H]3[C@@H]2CCN3C(=O)Cc2ccsc2)n1.O=C(O)C(F)(F)F.O=C(O)C(F)(F)F | -13.99%
COc1cc(CN2CCCC2)ccc1OC12CCCN(CC1)C2 (stereo not drawn) | -26.73%
COCc1ccc(C(=O)N2CCC(c3cc4ncc(C)nc4[nH]3)C2)cc1 (stereo not drawn) | 6.722%
CCN(CC)C(=O)Cn1c(-c2ccc(Cl)cc2)nc(C)c(CCO)c1=O | 69.66%
O=C(c1ccc2[nH]ccc2c1)N1CCn2cnc(COCC3CC3)c2C1 | 54.29%
Cl.Cn1ccnc1C1(O)CCN(C(=O)CCc2ccccc2)CC1 | 1.719%
CN(C)C(=O)N1C[C@@H]2CC[C@H](C1)N(Cc1nnc(-c3ccco3)o1)C2 | 3.686%
CS(=O)(=O)N[C@H]1CN(C(=O)c2cscn2)[C@@H]2CCCO[C@H]12 | -7.446%
Cc1nc(C2(O)CCCNCC2)sc1CCOc1ccccc1Cl.Cl (stereo not drawn) | -14.1%
Cc1cc(NC(=O)C(C)Nc2cccc(COCc3ccco3)c2)on1 (stereo not drawn) | 4.042%
CCc1nc(CNC(C)Cn2cccn2)cs1 (stereo not drawn) | 11.1%
Fc1cccc(Cl)c1CNCc1ccccn1 | 50.99%
Cn1cc(N2C(=O)CC[C@@H]3[C@H]2CCN3CCc2ccccc2)cn1.O=C(O)C(F)(F)F.O=C(O)C(F)(F)F | -25.96%
O=C(O)C(F)(F)F.O=C(O)C(F)(F)F.c1cncc(O[C@H]2CC[C@H]3[C@H]2OCCN3C2CCC2)c1 | -41.43%
O=C1NCC2(CCCN(C(=O)CCn3cnc4ccccc43)CC2)O1 (stereo not drawn) | -31.86%
Oc1ccccc1N1CCN(c2ncnc3sc4c(c23)CCNC4)CC1 | -21.81%
O=C(NC1CCC1)[C@H]1C[C@@H]2CN(C(=O)Nc3ccc(F)cc3)C[C@H]1O2 | -5.328%
Cc1cc(C)cc(CN2CCC3(CC2)CC(Nc2ncccn2)CO3)c1.O=C(O)C(F)(F)F (stereo not drawn) | -30.68%
O=C1C[C@H]2CC[C@@H](CN1)N2c1cc(-c2ccccc2F)nc2ccnn12 | 8.242%
CN(C)C(=O)COCC1CN(Cc2ccoc2)Cc2ncn(C)c21.O=C(O)C(F)(F)F.O=C(O)C(F)(F)F (stereo not drawn) | -26.5%
Cc1nc(NC(=O)C2(C)CN(C)CCO2)sc1C.Cl (stereo not drawn) | -1.317%

Compound | Percent Effect
C=C/C=c1\c(=C/C)oc2c(NCc3ccccc3)nc(CC)nc12 | 75.04%
COCCn1ccc2cc(C(=O)N3CCN(S(C)(=O)=O)CC3)ccc21 | 72.24%
CCc1[nH]c2c(CNc3nccc(N)n3)cc(F)cc2c1C | 15.63%
Fc1ccc(CN2CCOC[C@H](Oc3cccnc3)C2)cc1 | -34.69%
CCOc1ccc(Cl)cc1C1CCCN1.Cl (stereo not drawn) | -11.35%
CCc1nnc(CSc2ccccn2)o1 | 0.1559%
c1sc(C2CCCC2)nc1CN1CCn2c(nnc2C2CC2)C1 | 55.31%
O=C(NC1CC2(CCN(CCO)CC2)Oc2ccccc21)c1csnn1 (stereo not drawn) | 10.49%
O=C(CCn1c(=O)oc2ccccc21)NCC(O)c1ccc(Cl)cc1 (stereo not drawn) | -3.948%
O=C(O)C(F)(F)F.O=C(O)C(F)(F)F.c1ccc(N2CCC3(COCCN(c4ncccn4)C3)C2)nc1 (stereo not drawn) | 3.163%
Cc1ccccc1Oc1ncccc1CNS(=O)(=O)N(C)C | -10.74%
O=C(O)C(F)(F)F.O=C(O)C(F)(F)F.c1cncc(-c2ncnc3c2CCN(Cc2cccs2)CC3)c1 | -18.81%
COc1ccc(CNC(=O)C2=NN(c3ccc(C)cc3)C(=O)CN2)cc1 | 24.03%
Cn1c(C2CC2)nc2c1CCN(CC(=O)Nc1nncs1)C2 | 13.67%
O=C(c1nc(COc2ccc3c(c2)OCO3)no1)N1CCCC1 | 24.96%
CN(C)CCOCc1nnc2n1CCN(Cc1ccoc1)CC2.O=C(O)C(F)(F)F.O=C(O)C(F)(F)F | -36.04%
CN1C[C@@H]2CC[C@H](CC1=O)N2C(=O)c1cc2ccccc2[nH]c1=O | 6.279%
Cc1cnc(CN2CCCCC2c2nc(-c3ccccc3)no2)cn1 (stereo not drawn) | 5.875%
CC(C)(C)CN1CC(O)CN(C(=O)c2cccc(C(F)(F)F)c2)CC1=O (stereo not drawn) | 51.48%
Cc1cnc(C(=O)N2CCN(C(=O)C(C)C)[C@@H]3CS(=O)(=O)C[C@@H]32)cn1 | 4.224%
Cn1cnc2c1CCN(Cc1csc(-c3ccccc3)n1)C2 | -8.138%
CCOCCNc1nc(-c2ccncc2)nc2c1CCNCC2 | -10.32%
